Screens: PubChem, several laboratories
CYP2C19 act: cytochrome P450 2C19 (human) activation | P33261 | recombinant CYP2C19, luciferin-H EGE luminescence; stronger effect = higher value; 0 = fully inhibited enzyme, 1 = untreated enzyme | activation factor at 5 µM | 96,000 tested, under 10 active | AID 1025;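 active = activation factor of at least 2 at 5 µM in the primary screen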;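 also: 0 = wells with 2.5 mM tranylcypromine and 1 = vehicle-only wells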
CYP2C9 act: increases human cytochrome P450 2C9 activity. recombinant CYP2C9, luciferin-H conversion, luminescence; stronger effect = higher value; factor 1 = untreated enzyme, 0 = blocked. activation factor at 5 µM. actives 1.4% (n = 96,000). P11712. AID 1024;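 active = activation factor of 2 or more for CYP2C9 at a 5 µM dose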;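 also: 0 = sulfaphenazole-blocked wells and 1 = vehicle-only wells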
Target sequence (P11712 whole entry, looked up): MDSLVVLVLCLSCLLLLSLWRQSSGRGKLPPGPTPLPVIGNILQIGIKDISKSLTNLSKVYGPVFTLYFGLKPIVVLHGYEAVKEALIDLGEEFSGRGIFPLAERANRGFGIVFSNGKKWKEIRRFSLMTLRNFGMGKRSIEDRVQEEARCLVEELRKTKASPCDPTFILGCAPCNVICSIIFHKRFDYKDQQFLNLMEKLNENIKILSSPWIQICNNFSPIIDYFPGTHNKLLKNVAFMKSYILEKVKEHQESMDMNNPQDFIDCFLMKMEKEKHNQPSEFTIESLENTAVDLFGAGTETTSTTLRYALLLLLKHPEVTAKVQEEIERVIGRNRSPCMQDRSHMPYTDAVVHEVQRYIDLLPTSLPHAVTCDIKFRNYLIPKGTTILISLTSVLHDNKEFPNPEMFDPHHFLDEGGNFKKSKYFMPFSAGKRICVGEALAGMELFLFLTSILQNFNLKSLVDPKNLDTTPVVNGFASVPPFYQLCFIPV
CYP2C9 inhib: inhibitors of human CYP2C9; inhibition, % at 5 µM; P11712; actives 20% (n = 96,000); CYP2C9 Supersomes, luciferin-H conversion, luminescence;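 active = blocking of liver enzyme CYP2C9 beyond about 50% at 5 µM, limit read from the data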
sEH act: soluble epoxide hydrolase (human) activation; purified human sEH enzymatic activity, activator screen; P34913; activation, % at 2 µM; AID 717; actives 0.04% (n = 91,000); in the data active = activation above about 37%
CYP2C19 inh: human CYP2C19 inhibition; CYP2C19 Supersomes, luciferin-H EGE luminescence, 30 min; inhibition, % at 5 µM; actives 21% (n = 96,000); AID 778;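 active = CYP2C19 inhibition above a set limit at 5 µM in the primary screen, cut at about 50% in these data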;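 also: plate controls were negative control wells for no effect and 2.5 mM tranylcypromine positive control for full effect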
sEH inhibitor: inhibitors of human soluble epoxide hydrolase. P34913. recombinant human sEH enzymatic activity assay. inhibition, % at 2 µM. actives 0.34% (n = 91,000). AID 707; in the data active = inhibition above about 80%
An asterisk follows results filed as active. Compounds with a hit are over-represented: about 27% of the library has one in this group of screens.

`Cc1ccc(S(=O)(=O)N(C)Cc2nc(-c3ccc(Br)cc3)no2)cc1` gave CYP2C19 act 0.8, CYP2C9 act 1, CYP2C9 inhib -3, sEH act -4, CYP2C19 inh 20 and sEH inhibitor 3.
`Cc1cccc2cc(CN(Cc3ccc(F)cc3)Cc3nnnn3C3CCCC3)c(=O)[nH]c12` gave CYP2C19 act 1.1, CYP2C9 act 0.9, CYP2C9 inhib 14, sEH act -6, CYP2C19 inh -5 and sEH inhibitor 5.
For S=c1[nH]ncn1/N=C/c1ccccn1 the results were CYP2C19 act 1, CYP2C9 act 0.6, CYP2C9 inhib 36, sEH act 9, CYP2C19 inh 3 and sEH inhibitor -11.
CCOC(=O)CSc1nnc(-c2ccc(OC)cc2OC)o1 was read as CYP2C19 act 1.1, CYP2C9 act 1.3, CYP2C9 inhib -34, sEH act -14, CYP2C19 inh -12 and sEH inhibitor 15.
Screening CCOC(=O)/C(C#N)=C\c1cc(C)n(-c2ccccc2)c1C returned CYP2C19 act 0.8, CYP2C9 act 0.8, CYP2C9 inhib 22, sEH act 18, CYP2C19 inh 21 and sEH inhibitor -18.
CCCCCCn1c(=O)c(-c2nc3ccccc3c(=O)[nH]2)c(O)c2ccccc21 was read as CYP2C19 act 1.1, CYP2C9 act 1, CYP2C9 inhib -5 and CYP2C19 inh -14.
For COc1ccc(S(=O)(=O)N2CCN(c3ccccn3)CC2)cc1OC the results were CYP2C19 act 0.3, CYP2C9 act 0.6, CYP2C9 inhib 37, sEH act -4, CYP2C19 inh 70* and sEH inhibitor 4.
CCOc1ccc(C2CC(c3ccc(CC)cc3)Nc3nc(N)nn32)cc1 (stereo unspecified) was read as CYP2C19 act 1, CYP2C9 act 0.6, CYP2C9 inhib 40 and CYP2C19 inh 0.
COc1ccc(Cl)cc1C(=O)CSc1nnnn1C1CCCCC1 was read as CYP2C19 act 0.3, CYP2C9 act 1, CYP2C9 inhib -4, sEH act -6, CYP2C19 inh 69* and sEH inhibitor 9.
For CCn1c(SCC(=O)Nc2ccc3c(c2)OCCO3)nnc1-c1ccccn1 the results were CYP2C19 act 0.6, CYP2C9 act 0.5, CYP2C9 inhib 48, sEH act -2, CYP2C19 inh 36 and sEH inhibitor 3.
`CCCC1=C(C(=O)OCC)C(c2c(C)nn(-c3ccccc3)c2Cl)C(C#N)=C(N)O1` (stereo unspecified) gave CYP2C19 act 0.5, CYP2C9 act 0.5, CYP2C9 inhib 55*, sEH act -9, CYP2C19 inh 50* and sEH inhibitor 7.
For Cc1cccc2c(C(=O)O)c3c(nc12)CCCCC3 the results were CYP2C19 act 0.9, CYP2C9 act 1, CYP2C9 inhib 2, sEH act 11, CYP2C19 inh 9 and sEH inhibitor -8.
Screening O=C1CC(Cc2ccc(Cl)cc2)C(=O)N1c1ccccn1 (stereo unspecified) returned CYP2C19 act 0.6, CYP2C9 act 1, CYP2C9 inhib -1, sEH act 0, CYP2C19 inh 44 and sEH inhibitor 2.
O=C(NCc1ccc2c(c1)OCO2)C1COc2ccccc2O1 (stereo unspecified) was read as sEH act -4 and sEH inhibitor 5.
Screening CC1(C)CC(=O)c2cc(OCC(=O)N3CCN(c4ccccc4F)CC3)ccc2O1 returned CYP2C19 act 0.3, CYP2C9 act 0.5, CYP2C9 inhib 49 and CYP2C19 inh 68*.
For C=CCn1c(SCc2nc3ccccc3nc2C)nnc1-c1ccoc1C the results were CYP2C19 act 0, CYP2C9 act 1.4, CYP2C9 inhib -39, sEH act -3, CYP2C19 inh 95* and sEH inhibitor 2.
CC(C)NC(=O)c1ccc2c(c1)N(CC(=O)N1CCOCC1)C(=O)C(C)(C)O2 was read as CYP2C19 act 0.9, CYP2C9 act 0.8, CYP2C9 inhib 15 and CYP2C19 inh 8.
C/C(=C\C(=O)c1ccncc1)Nc1ccccc1O was read as CYP2C19 act 0, CYP2C9 act 0.7, CYP2C9 inhib 28, sEH act -14, CYP2C19 inh 97* and sEH inhibitor 15.
`N#CC1=C(Nc2ccccc2)SC=C(c2ccc(Br)cc2)N=C1N1CCOCC1` gave CYP2C19 act 1, CYP2C9 act 1.2, CYP2C9 inhib -20, sEH act 0, CYP2C19 inh -2 and sEH inhibitor 3.
Cc1ccc(CSc2nnc(-c3cccnc3)o2)cc1 was read as CYP2C19 act 0.3, CYP2C9 act 0.4, CYP2C9 inhib 58*, sEH act 4, CYP2C19 inh 70* and sEH inhibitor -2.
`Cc1ccc(CNC(N)=S)cc1` gave CYP2C19 act 0.9, CYP2C9 act 1.1, CYP2C9 inhib -6, sEH act 5, CYP2C19 inh 6 and sEH inhibitor -4.
Cc1ccc(CCNC(=O)C2CCCN(S(=O)(=O)c3cccc4nsnc34)C2)cc1 (stereo unspecified) was read as CYP2C19 act 0.8, CYP2C9 act 0.9, CYP2C9 inhib 11, sEH act -83, CYP2C19 inh 24 and sEH inhibitor 83*.
Screening CCOc1ccc(C)cc1S(=O)(=O)n1ccc(C)n1 returned CYP2C19 act 0.5, CYP2C9 act 2.3*, CYP2C9 inhib -130, sEH act -6, CYP2C19 inh 46 and sEH inhibitor 10.
For Oc1ccc(N2CCN(C(=S)NCCc3ccccc3)CC2)cc1 the results were CYP2C19 act 0.5, CYP2C9 act 0.6, CYP2C9 inhib 38, sEH act -14, CYP2C19 inh 51* and sEH inhibitor 13.
Screening Cc1ccc(C)c2[nH]c(=O)c(CN(Cc3nnnn3C3CCCCC3)CC3CCCO3)cc12 (stereo unspecified) returned CYP2C19 act 0.1, CYP2C9 act 0.4, CYP2C9 inhib 65*, sEH act -6, CYP2C19 inh 93* and sEH inhibitor 4.
For Cc1ccc(C)c(N2CCN(C(=O)c3cn(C)c4ccc(S(=O)(=O)N(C)C)cc4c3=O)CC2)c1 the results were CYP2C19 act 0.6, CYP2C9 act 1, CYP2C9 inhib 3, sEH act 0, CYP2C19 inh 38 and sEH inhibitor -1.
For COc1cc(/C=C2/C(=N)N3C=CSC3=NC2=O)ccc1OCCCOc1cc(C)ccc1C the results were CYP2C19 act 0.8, CYP2C9 act 0.7, CYP2C9 inhib 33, sEH act 5, CYP2C19 inh 21 and sEH inhibitor -6.
For CCOC(=O)N1CCN(S(=O)(=O)c2ccc(F)c(C(=O)Nc3cc(C)cc(C)c3)c2)CC1 the results were CYP2C19 act 1, CYP2C9 act 1, CYP2C9 inhib 3, sEH act -5, CYP2C19 inh 2 and sEH inhibitor 8.
`FC(F)(F)c1nc(N2CCCC2)ncc1-c1nnnn1-c1ccc(Cl)cc1` gave CYP2C19 act 0.1, CYP2C9 act 0.6, CYP2C9 inhib 39, sEH act -39, CYP2C19 inh 90* and sEH inhibitor 40.
Screening Cc1noc(C)c1CSc1nnc2cc(C)c3ccccc3n12 returned CYP2C19 act 0.7, CYP2C9 act 0.9, CYP2C9 inhib 13 and CYP2C19 inh 34.
